Holding throughout (test): DAPPL (digital affinity profiling via proximity ligation, sequencing); 10 mM Tris-HCl pH 7.5, 50 mM NaCl, 1 mM DTT, 4% glycerol, room temperature, 30 min; GST-TFs on glutathione beads, 16-mer random dsDNA library, 0.1% formaldehyde crosslink after washing; high values mean tight binding
In one test the target is T1, FLI1 (Homo sapiens, UniProt Q01543 1-452).
T1 sequence: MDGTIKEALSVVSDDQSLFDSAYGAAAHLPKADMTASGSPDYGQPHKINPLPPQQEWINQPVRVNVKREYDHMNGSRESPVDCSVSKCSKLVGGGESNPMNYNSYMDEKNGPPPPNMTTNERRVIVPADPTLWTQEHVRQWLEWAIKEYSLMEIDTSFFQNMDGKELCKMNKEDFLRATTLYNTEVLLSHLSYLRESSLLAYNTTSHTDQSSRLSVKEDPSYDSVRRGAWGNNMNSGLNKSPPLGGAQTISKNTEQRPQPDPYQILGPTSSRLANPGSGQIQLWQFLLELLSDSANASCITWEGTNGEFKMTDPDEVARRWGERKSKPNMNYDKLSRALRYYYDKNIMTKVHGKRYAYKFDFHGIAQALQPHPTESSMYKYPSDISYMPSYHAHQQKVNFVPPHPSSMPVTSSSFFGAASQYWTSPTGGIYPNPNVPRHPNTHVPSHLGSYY
As to conditions: protein: recombinant; tags: N-terminal GST; dsDNA, one strand shown. In short, it runs like this: (§1)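 Sequencing on an Illumina NextSeq500 followed washing, crosslinking with 0.1% formaldehyde, proximity ligation (BsaI/T4 ligase, 1 h, 37 °C) and PCR amplification of pools that had been incubated for 30 min at room temperature with 200 nmole of a random double-stranded 16-mer DNA library in Tris/NaCl/DTT/glycerol buffer. Each pool held DNA-barcoded human transcription factors, expressed in yeast as GST fusions and captured on glutathione beads, plus a tag-only sample. Binding signal is a hexamer's read frequency for a factor divided by its frequency in the tag-only sample.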

In the next test the target is T2, ELK1 (Homo sapiens, UniProt P19419 1-428).
T2 sequence: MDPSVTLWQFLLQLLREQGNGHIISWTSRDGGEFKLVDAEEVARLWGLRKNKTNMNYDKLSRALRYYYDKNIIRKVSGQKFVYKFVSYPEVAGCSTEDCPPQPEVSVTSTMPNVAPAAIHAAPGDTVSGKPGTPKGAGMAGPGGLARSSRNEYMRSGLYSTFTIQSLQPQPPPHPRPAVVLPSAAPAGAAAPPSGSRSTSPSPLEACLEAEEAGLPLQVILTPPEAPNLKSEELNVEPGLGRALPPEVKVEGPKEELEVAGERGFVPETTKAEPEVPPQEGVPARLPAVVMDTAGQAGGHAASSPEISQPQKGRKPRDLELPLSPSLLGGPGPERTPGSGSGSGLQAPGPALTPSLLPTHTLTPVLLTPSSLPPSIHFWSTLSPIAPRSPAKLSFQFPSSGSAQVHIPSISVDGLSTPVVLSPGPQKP
The note with it: protein: recombinant; tags: N-terminal GST; dsDNA, one strand shown. In short, it runs like this: as §1

A further test deals with T3, GABPA (Homo sapiens, UniProt Q06546 1-454).
T3 sequence: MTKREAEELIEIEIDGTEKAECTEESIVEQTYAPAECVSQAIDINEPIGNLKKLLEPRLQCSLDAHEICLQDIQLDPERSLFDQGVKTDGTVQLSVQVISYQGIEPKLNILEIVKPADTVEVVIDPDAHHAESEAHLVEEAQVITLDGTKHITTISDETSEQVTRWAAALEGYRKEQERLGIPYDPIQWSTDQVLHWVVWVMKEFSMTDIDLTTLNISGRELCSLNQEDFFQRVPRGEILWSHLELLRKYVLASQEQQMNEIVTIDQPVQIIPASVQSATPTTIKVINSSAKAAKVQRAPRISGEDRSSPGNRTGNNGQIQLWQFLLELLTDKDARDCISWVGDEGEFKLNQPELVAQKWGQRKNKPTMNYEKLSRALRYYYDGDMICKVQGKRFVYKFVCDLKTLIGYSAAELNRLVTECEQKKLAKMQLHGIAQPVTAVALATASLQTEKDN
As to conditions: protein: recombinant; tags: N-terminal GST; dsDNA, one strand shown. In short, it runs like this:
as §1

The target of another test is T4, ERG (Homo sapiens, UniProt P11308 1-479).
T4 sequence: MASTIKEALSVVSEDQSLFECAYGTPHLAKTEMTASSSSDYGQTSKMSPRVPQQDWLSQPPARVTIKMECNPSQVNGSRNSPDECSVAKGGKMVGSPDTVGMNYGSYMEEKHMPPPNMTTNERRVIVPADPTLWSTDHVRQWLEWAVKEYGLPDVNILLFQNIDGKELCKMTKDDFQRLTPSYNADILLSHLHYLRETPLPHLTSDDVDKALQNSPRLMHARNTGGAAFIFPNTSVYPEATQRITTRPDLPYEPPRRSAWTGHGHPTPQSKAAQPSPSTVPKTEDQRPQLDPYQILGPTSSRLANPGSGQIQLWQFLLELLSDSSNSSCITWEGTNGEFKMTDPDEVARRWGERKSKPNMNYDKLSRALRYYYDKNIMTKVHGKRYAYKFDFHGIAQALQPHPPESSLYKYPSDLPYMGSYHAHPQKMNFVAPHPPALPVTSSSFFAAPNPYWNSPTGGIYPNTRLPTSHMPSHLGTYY
The note with it: protein: recombinant; tags: N-terminal GST; dsDNA, one strand shown. In short, it runs like this: as §1

The next test concerns the target ELF1 (Homo sapiens, UniProt P32519 1-619). The note with it: protein: recombinant; tags: N-terminal GST; dsDNA, one strand shown. The essentials: as §1
A further test deals with T5, EHF (Homo sapiens, UniProt Q9NZC4 1-300).
T5 sequence: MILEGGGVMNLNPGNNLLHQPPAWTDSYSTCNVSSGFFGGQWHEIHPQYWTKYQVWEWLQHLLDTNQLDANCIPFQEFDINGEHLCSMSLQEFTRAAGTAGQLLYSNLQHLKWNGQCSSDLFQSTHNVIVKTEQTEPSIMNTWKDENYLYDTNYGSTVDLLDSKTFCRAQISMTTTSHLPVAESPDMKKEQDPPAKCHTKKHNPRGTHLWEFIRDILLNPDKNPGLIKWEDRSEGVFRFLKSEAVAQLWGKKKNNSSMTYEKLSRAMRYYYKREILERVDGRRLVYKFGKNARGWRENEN
As to conditions: protein: recombinant; tags: N-terminal GST; dsDNA, one strand shown. In short, it runs like this: as §1

The next test deals with T6, ELK3 (Homo sapiens, UniProt P41970 1-407).
T6 sequence: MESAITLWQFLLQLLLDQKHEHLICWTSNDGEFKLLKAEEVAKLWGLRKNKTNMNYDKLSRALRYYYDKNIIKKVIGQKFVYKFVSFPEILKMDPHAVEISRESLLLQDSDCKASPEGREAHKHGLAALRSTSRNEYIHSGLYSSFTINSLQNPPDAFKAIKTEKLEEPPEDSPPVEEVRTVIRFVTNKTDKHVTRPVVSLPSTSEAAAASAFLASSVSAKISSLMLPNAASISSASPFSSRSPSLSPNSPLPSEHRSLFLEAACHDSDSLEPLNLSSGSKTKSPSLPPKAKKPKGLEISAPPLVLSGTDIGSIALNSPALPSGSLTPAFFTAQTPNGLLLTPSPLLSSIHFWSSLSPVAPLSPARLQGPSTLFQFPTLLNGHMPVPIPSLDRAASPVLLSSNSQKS
As to conditions: protein: recombinant; tags: N-terminal GST; dsDNA, one strand shown. The essentials: as §1

The target of the next test is T7, FEV (Homo sapiens, UniProt Q99581 1-238).
T7 sequence: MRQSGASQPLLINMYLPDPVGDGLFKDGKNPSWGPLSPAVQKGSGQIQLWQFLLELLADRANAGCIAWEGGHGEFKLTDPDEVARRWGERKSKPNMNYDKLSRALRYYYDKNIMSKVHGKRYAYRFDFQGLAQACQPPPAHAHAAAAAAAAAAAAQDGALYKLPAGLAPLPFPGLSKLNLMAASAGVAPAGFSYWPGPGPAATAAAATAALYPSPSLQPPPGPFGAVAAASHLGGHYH
The note with it: protein: recombinant; tags: N-terminal GST; dsDNA, one strand shown. In short, it runs like this: as §1

The target of the next test is ETV5 (Homo sapiens, UniProt P41161 1-510). The note with it: protein: recombinant; tags: N-terminal GST; dsDNA, one strand shown. In short, it runs like this: as §1
A further test deals with HSF1 (Homo sapiens, UniProt Q00613 1-529). As to conditions: protein: recombinant; tags: N-terminal GST; chain copies: 3; dsDNA, one strand shown. The essentials:
as §1

A further test addresses T8, SPIC (Homo sapiens, UniProt Q8N5J4 1-248).
T8 sequence: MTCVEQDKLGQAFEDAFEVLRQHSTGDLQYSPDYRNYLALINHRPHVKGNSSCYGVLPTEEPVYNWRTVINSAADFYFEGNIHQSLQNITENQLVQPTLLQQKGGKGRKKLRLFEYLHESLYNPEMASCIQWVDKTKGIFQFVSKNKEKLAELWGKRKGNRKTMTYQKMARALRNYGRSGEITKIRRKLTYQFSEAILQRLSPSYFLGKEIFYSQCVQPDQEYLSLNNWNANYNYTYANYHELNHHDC
The note with it: protein: recombinant; tags: N-terminal GST; dsDNA, one strand shown. In short, it runs like this:
as §1

A further test concerns the target ELF4 (Homo sapiens, UniProt Q99607 1-663). The note with it: protein: recombinant; tags: N-terminal GST; dsDNA, one strand shown. The essentials: as §1
For another test, the target named is T9, ELK4 (Homo sapiens, UniProt P28324-2 1-405).
T9 sequence: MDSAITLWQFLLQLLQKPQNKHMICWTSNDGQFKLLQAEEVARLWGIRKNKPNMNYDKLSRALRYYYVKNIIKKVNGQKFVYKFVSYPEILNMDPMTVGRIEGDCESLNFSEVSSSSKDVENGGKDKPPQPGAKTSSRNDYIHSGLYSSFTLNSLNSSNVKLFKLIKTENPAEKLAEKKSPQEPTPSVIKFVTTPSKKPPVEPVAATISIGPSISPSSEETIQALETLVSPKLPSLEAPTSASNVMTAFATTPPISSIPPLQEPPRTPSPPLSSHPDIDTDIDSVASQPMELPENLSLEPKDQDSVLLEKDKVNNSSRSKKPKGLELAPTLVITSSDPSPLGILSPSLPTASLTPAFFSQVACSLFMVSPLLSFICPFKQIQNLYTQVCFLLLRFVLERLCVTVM
The note with it: protein: recombinant; tags: N-terminal GST; dsDNA, one strand shown. The essentials: as §1

Another test concerns the target T10, ETV2 (Homo sapiens, UniProt O00321 1-342).
T10 sequence: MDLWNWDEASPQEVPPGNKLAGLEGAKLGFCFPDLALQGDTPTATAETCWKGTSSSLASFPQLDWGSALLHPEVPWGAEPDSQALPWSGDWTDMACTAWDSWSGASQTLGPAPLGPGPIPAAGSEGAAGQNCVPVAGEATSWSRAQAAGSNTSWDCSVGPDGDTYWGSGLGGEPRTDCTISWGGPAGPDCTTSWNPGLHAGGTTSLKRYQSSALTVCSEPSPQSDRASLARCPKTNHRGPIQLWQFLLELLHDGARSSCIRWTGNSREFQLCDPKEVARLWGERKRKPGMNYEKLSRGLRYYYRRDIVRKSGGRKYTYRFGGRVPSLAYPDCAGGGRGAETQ
The note with it: protein: recombinant; tags: N-terminal GST; dsDNA, one strand shown. The essentials:
as §1

The target of a further test is T11, ELF3 (Homo sapiens, UniProt P78545 1-371).
T11 sequence: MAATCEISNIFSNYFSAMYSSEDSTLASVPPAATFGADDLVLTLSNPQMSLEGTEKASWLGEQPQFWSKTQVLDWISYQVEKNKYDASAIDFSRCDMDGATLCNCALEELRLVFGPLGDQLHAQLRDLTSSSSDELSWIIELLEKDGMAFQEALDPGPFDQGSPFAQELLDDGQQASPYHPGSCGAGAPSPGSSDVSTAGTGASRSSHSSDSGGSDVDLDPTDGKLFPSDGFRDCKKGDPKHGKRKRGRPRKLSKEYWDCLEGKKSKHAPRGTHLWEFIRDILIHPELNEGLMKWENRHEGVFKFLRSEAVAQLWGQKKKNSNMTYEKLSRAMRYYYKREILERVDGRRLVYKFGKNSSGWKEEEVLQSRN
As to conditions: protein: recombinant; tags: N-terminal GST; dsDNA, one strand shown. The essentials:
as §1

The target in a further test is ETV1 (Homo sapiens, UniProt P50549 1-477). As to conditions: protein: recombinant; tags: N-terminal GST; dsDNA, one strand shown. The essentials:
as §1

ETV5, sequence (P41161 whole entry): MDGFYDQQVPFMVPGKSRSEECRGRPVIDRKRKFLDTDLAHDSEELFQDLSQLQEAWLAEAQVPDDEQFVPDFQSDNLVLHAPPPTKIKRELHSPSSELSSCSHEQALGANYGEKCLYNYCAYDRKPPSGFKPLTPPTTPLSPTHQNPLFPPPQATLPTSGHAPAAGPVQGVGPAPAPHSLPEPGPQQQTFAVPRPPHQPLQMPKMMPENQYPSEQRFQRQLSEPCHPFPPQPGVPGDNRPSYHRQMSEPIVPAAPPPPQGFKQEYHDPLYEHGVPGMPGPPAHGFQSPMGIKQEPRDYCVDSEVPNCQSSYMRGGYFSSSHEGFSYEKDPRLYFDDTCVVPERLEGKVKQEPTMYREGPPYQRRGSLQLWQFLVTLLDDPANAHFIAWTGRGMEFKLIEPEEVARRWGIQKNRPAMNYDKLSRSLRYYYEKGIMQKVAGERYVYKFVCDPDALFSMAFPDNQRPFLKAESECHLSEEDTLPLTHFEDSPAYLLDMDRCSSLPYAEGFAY
ELF4, sequence (Q99607 whole entry): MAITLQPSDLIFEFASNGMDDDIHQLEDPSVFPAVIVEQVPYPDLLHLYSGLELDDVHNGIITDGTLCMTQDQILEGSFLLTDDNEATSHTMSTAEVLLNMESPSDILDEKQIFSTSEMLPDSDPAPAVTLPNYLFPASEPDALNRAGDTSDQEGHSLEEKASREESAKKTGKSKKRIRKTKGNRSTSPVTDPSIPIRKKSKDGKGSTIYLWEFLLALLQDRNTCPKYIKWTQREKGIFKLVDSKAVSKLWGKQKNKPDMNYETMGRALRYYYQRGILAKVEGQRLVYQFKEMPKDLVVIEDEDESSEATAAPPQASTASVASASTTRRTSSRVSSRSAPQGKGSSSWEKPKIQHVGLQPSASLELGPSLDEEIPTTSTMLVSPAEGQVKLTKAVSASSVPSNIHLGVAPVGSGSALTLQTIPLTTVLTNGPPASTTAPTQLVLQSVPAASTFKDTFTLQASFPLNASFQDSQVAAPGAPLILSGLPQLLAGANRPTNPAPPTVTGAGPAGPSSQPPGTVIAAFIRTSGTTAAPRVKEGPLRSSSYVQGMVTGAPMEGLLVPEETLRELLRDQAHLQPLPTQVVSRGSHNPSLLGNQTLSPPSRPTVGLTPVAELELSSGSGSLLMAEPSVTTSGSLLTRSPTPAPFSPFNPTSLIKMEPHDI
ELF1, sequence (P32519 whole entry): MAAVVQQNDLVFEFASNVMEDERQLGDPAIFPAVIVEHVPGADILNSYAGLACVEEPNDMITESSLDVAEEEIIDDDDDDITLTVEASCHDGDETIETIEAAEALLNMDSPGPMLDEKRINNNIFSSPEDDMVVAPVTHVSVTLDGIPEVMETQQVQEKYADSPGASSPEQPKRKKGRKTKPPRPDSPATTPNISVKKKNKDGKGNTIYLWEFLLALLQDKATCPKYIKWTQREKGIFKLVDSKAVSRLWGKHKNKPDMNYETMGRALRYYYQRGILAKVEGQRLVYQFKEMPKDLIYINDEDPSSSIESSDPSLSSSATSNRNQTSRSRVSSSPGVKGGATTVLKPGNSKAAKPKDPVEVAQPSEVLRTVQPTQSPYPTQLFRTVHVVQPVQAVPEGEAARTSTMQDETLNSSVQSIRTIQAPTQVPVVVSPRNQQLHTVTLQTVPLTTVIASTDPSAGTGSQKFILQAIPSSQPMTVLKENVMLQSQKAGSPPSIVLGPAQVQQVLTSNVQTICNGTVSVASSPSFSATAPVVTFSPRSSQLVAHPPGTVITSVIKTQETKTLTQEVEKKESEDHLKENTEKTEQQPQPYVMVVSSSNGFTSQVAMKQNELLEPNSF
ETV1, sequence (P50549 whole entry): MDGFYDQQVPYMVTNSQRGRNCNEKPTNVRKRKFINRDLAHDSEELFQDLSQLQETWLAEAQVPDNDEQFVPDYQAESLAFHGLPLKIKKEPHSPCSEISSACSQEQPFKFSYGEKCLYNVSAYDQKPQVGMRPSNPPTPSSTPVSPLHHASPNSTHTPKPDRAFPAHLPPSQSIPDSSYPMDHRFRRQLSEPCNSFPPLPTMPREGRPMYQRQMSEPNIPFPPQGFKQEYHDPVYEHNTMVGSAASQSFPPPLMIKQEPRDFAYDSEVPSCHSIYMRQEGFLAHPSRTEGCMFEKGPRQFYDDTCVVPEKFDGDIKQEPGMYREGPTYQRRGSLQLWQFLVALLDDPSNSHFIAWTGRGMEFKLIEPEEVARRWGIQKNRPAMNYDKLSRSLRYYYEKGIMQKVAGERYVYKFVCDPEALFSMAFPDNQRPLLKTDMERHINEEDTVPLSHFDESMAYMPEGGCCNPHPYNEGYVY
HSF1, sequence (Q00613 whole entry): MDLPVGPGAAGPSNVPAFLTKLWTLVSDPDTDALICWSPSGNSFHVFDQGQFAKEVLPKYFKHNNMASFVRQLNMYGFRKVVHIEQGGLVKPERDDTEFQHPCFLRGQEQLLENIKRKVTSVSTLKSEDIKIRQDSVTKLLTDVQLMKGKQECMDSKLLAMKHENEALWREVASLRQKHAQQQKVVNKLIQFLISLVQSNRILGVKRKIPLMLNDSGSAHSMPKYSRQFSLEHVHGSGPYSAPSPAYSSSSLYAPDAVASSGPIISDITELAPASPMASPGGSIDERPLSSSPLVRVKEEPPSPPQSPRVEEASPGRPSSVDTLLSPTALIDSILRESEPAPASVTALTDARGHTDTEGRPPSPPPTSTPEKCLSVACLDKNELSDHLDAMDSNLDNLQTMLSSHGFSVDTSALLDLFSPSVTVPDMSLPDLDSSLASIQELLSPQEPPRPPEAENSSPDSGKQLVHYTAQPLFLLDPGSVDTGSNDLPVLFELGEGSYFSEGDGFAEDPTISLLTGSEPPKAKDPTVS

CACCGA: the binding signal is 1.01 fold enrichment (6-mer frequency, TF over GST control) with FLI1; 1.01 fold enrichment (6-mer frequency, TF over GST control) with ELK1; 1.08 fold enrichment (6-mer frequency, TF over GST control) with GABPA; 1.08 fold enrichment (6-mer frequency, TF over GST control) in the test with ERG; 1.11 fold enrichment (6-mer frequency, TF over GST control) in the test with ELF1; 1.08 fold enrichment (6-mer frequency, TF over GST control) with EHF. Moreover, the binding signal with ELK3 is 1 fold enrichment (6-mer frequency, TF over GST control); in the test with FEV, 1.1 fold enrichment (6-mer frequency, TF over GST control); with ETV5 it was 1.1 fold enrichment (6-mer frequency, TF over GST control); with HSF1, 1.06 fold enrichment (6-mer frequency, TF over GST control); in the test with SPIC, 1.05 fold enrichment (6-mer frequency, TF over GST control); with ELF4, 1.08 fold enrichment (6-mer frequency, TF over GST control). The binding signal was 1.13 fold enrichment (6-mer frequency, TF over GST control) with ELK4; 1.1 fold enrichment (6-mer frequency, TF over GST control) with ETV2; 1.04 fold enrichment (6-mer frequency, TF over GST control) in the test with ELF3; 1.1 fold enrichment (6-mer frequency, TF over GST control) in the test with ETV1.

For the origin of these results see publication PMC7862700, “An all-to-all approach to the identification of sequence-specific readers for epigenetic DNA modifications on cytosine”.
